From PubChem BioAssay AID1981 (Southern Research Specialized Biocontainment Screening …, 2009)
The campaign covered roughly 2,200 compounds. About 480 (22%) were called active. How the calls were made is not given here. Not all results are given here. Measured potencies and affinities stand elsewhere.

Test: S. Typhimurium GFP fluorescence dose response in modified counterscreen for PhoP regulon inhibitor project (AID 1981)
Details: 4 h; series mostly up to 150 µM

SMILES | outcome
CCCCCNS(=O)(=O)c1cc(C)ccc1OC | inactive
O=C1Nc2ccccc2C(O)(C(=O)N2CCCCC2)N1c1ccccc1 (stereo not given) | inactive
Cc1cc(C2=NNC(=NC3CC3)SC2)c(C)n1Cc1ccco1 | inactive
Cc1cccc(OCCCSc2nc3ccc(C)cc3[nH]2)c1 | inactive
C=C(C)Cn1c(CCn2c3ccccc3c3ccccc32)n[nH]c1=S | inactive
N#C/C(=C\c1c(Cl)cccc1Cl)c1nc2ccccc2[nH]1 | inactive
COCc1cc(C)nc(N2CCc3ccccc32)c1C#N | inactive
CCOc1ccc2nc(COC(=O)c3ccco3)c(C(C)=O)[n+]([O-])c2c1 | inactive
CCOC(=S)SCC(=O)Nc1nc(-c2ccccc2)cs1 | inactive
Cc1ccc(NC(=O)CCN2CCc3ccccc3C2)cc1 | inactive
CN(C)CC(=O)Nc1nc(-c2ccccc2)cs1 | inactive
Cc1ccc(C[n+]2cc(-c3ccc(Cl)cc3)n3c2CCC3)cc1 | inactive
COc1ccc(-c2csc(NC(=O)C3CCCO3)n2)cc1 (stereo not given) | inactive
COc1ccc2cc(C)c3nnc(SCC(=O)Nc4nc(-c5ccccc5)cs4)n3c2c1 | inactive
CCCCCOC(=O)C1=C(C)Nc2nnnn2C1c1ccc(OC)c(OC)c1OC (stereo not given) | inactive
Cc1ccc(Nc2nc(CSc3nnc(-c4ccc(F)cc4)n3C)cs2)cc1 | inactive
CSc1cccc(NC(=O)COc2cccc3ccccc23)c1 | inactive
COc1ccc(OC)c(NC(=S)NCCCN2CCOCC2)c1 | inactive
COc1ccccc1NC(=S)NNC(=O)c1c(Cl)c(C)nn1C | inactive
C=CCN(CC=C)Cc1c[nH]c2ccccc12 | inactive
Cc1cc(C)[n+](C2C3CC4CC(C3)CC2C4)o1 (stereo not given) | inactive
Cc1cccc(-n2c(N)cc(=O)[nH]c2=S)c1C | inactive
CCOC(=O)c1c(N)ssc1=S | inactive
O=C(OCCN1C(=O)c2ccccc2C1=O)c1ccc(S(=O)(=O)N2CCCCCC2)cc1 | inactive
O=C1c2ccccc2NC(c2ccc(-c3cccc(Cl)c3)o2)N1O (stereo not given) | inactive

SMILES | outcome
CCOC(=O)c1ccc2c(c1)C(=O)N(C1CCCCC1)C2=O | inactive
COc1cccc(C2Nc3ccccc3C(=O)N2O)c1O (stereo not given) | inactive
Cc1ccc([N+](=O)[O-])cc1NC(=O)CN(C(=O)c1ccc(Cl)cc1)C1CCCCC1 | inactive
Cc1cc(NC(=O)c2ccccc2-c2ccccc2)ccc1Br | inactive
CN1c2ccccc2C(=O)NC1c1ccc([N+](=O)[O-])s1 (stereo not given) | inactive
CCN(CC)Cc1c[nH]c2c(C(=O)OC)cccc12 | inactive
O=C(C1CCN(C2CC(=O)N(Cc3ccccc3)C2=O)CC1)N1CCCCCC1 (stereo not given) | inactive
N#Cc1c(N)n[nH]c1-c1cc2c([nH]1)CCCC2 | inactive
O=C(NCc1ccco1)c1c2c(nc3ccccc13)CCC2 | inactive
Cc1[nH]c2ccccc2c1C(=O)CN1CCSCC1 | inactive
c1ccc(C2CNCc3c2ccc2ccccc32)cc1 (stereo not given) | inactive
CCOc1ccc(CSC(CC(=O)O)C(=O)O)cc1 (stereo not given) | inactive
O=C(CCN1C(=O)c2ccccc2S1(=O)=O)Nc1ccc2c(c1)OCCO2 | inactive
CCOC(=O)c1cc2ccc(OC)c(OC)c2c(=O)s1 | inactive
COc1cccc(NC(=O)CNC(=O)c2cccs2)c1 | inactive
Cc1ccccc1Cn1nc(C)c(NC(=O)c2noc3c2CCc2ccccc2-3)c1C | inactive
O=C1C(c2ccc(F)cc2)N(Cc2ccc3c(c2)OCO3)C(=O)CN1C1CCCCCC1 (stereo not given) | inactive
COc1ccc(NC2=NC3(CCCCC3)N=C(N)N2)cc1 | inactive
CCOC(=O)c1c(C)[nH]c(C)c1C(=O)CSc1ncccn1 | inactive
Cc1cccn2cc(CSc3nnc(Nc4ccc(C(C)C)cc4)s3)nc12 | inactive
CC1CCN(C(=O)c2ccc3c(c2NCCO)C(=O)c2ccccc2C3=O)CC1 | inactive
CSc1nsc(SCC(=O)Nc2ccc(C(C)=O)cc2)n1 | inactive
CN(C(=O)/C=C/c1ccccc1)C1CCS(=O)(=O)C1 (stereo not given) | inactive
Cc1cc(C)nc(N(C#N)C(C)C(=O)N(C)C)n1 (stereo not given) | inactive
Cc1c(C)n(Cc2ccccc2)c2ncnc(N)c12 | inactive

SMILES | outcome
O=c1[nH]c(CN2CC=C(c3ccccc3)CC2)nc2cc(C(F)(F)F)ccc12 | inactive
COc1ccccc1Nc1nc(NCc2ccco2)c2ccccc2n1 | inactive
COc1ccc(Nc2nc(-c3cccc([N+](=O)[O-])c3)nc3ccccc23)cc1 | inactive
BrC(=C\c1ccccc1)/C=N/N1CCN(c2ccccn2)CC1 | inactive
C/C(CC(=O)Nc1ccc(Cl)c(C(F)(F)F)c1)=N\NC(=O)c1cccc(O)c1 | inactive
N=c1n(Cc2ccc(Cl)cc2)c2ccccc2n1CC(O)c1ccco1 (stereo not given) | inactive
N=c1n(CCO)c2ccccc2n1Cc1ccc(Cl)cc1 | inactive
C#CCN1C(=O)C(O)(CC(=O)c2ccc(OC)c(OC)c2)c2ccccc21 (stereo not given) | inactive
CCCCCCCCOC(=O)C1=C(C)Nc2nnnn2C1c1cccs1 (stereo not given) | inactive
COc1ccc(Oc2ccccc2/C=N/O)cc1 | inactive
CCNC(=S)NNC(=O)c1ccc(OC(F)F)cc1 | inactive
COC(=O)c1ccc(COC(=O)c2ccccn2)cc1 | inactive
CC(C)NC(=O)CSc1nc(N)c(NC(=O)c2ccccc2F)c(=O)[nH]1 | inactive
Cc1cc(C)c2c(=O)[nH]c(SCC(=O)Nc3ccc(N(C)C)cc3)nc2n1 | inactive
CCOC(=O)C1=C(C)NC(=S)NC1c1ccc(OC(=O)c2ccco2)cc1 (stereo not given) | inactive
COc1ccc(NC2=NC(=S)N(c3cccc(C)c3)C23CCCCC3)cc1 | inactive
Cc1cccc(NC(=O)c2ccc(Cn3cc(C(F)(F)F)ccc3=O)cc2)c1 | inactive
O=C(O)/C=C/C(=O)Nc1cccc(C(F)(F)F)c1 | inactive
CN(C)CC(C(=O)c1ccccc1)c1ccccc1 (stereo not given) | inactive
Cc1ccc(C(=O)NCc2ccc(Cl)cc2)o1 | inactive
Cc1ccc(C(=O)Nc2ccc3c(c2)OCO3)o1 | inactive
O=C(NC(c1ccc(Cl)cc1)c1c(O)ccc2ccccc12)c1ccccc1 (stereo not given) | inactive
CCCCCn1c(C(C)NC(=O)CCC)nc2ccccc21 (stereo not given) | inactive
Cc1ccc2cccnc2c1NC(=S)NC(=O)c1ccccc1 | inactive
O=C(CCc1ccccc1)Nc1nc2ccc(S(=O)(=O)N3CCOCC3)cc2s1 | inactive
